Hit rate of the full screen: of about 640,000 compounds, about 9,300 (1.5%) were called active. The sample holds actives, similar compounds and a random draw of the others, so the mix is not that of the screen. A number with no mark means an inactive call. No stated cut-off is given here; in the data, active means inhibition above about 32%; inactive means the rest.

This experiment is described as follows: TEAD-YAP interaction inhibition, primary screen, TEAD-YAP interaction inhibitor project, luminescence, HEK-TIYL cells (AID 1259422).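 Further: 0% = median of test compound wells and 100% = reference inhibitor wells.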 Particulars: TEAD-Gal4/YAP UAS-luciferase luminescence, at 9.12 µM, active compounds read high.
`CC(=O)Nc1ccc(Nc2cc(C)nc(NCc3ccc4c(c3)OCO4)n2)cc1`: the inhibition (as a rule, the drop in the measured response relative to a control, in per cent) was 31.4%.

`c1ccc(Cn2cc(-c3cnn4c(NCCc5cccnc5)ccnc34)cn2)cc1`: the inhibition was -23.6%.

Consider `Cc1cc(NCc2ccccc2)nc(N2CCN(Cc3ccc4c(c3)OCO4)CC2)n1`, for which the inhibition was 3.95%.

For `CC(=O)c1c(C)oc2c1cc(NS(=O)(=O)c1ccc(C)cc1)c1ccccc12`, the inhibition is 62.9% (active).

Take `CCc1cc2c(=O)c(-c3ccc4c(c3)OCCCO4)coc2cc1OC`: the inhibition was -34.2%.

On to `c1ccc2c(NCCNc3ncnc4sccc34)cccc2c1`, for which the inhibition was 52.2% (active).

`N#CCCNc1ncc(-c2ccc(Cl)cc2)cn1`: the inhibition is -8.87%.

Take `O=c1cc(-c2ccccc2)sc2ccc(Cl)cc12`: the inhibition is -23.1%.

Regarding `Cc1nonc1CN(C)C(=O)c1cc(COc2cccc(C(F)(F)F)c2)on1`, the inhibition is -10.6%.

In the case of `COc1cc(C(=O)NCc2n[nH]c(=S)n2-c2ccccc2)cc(OC)c1OC`, the inhibition is 3.36%.

As to `CCCOc1ccc(Cc2c(Cl)nc(SC)nc2NC)cc1`, the inhibition was 35.1% (active).

In the case of `Cc1cccc(CC(=O)Nc2cnn(-c3cccc(C(=O)N(C)Cc4ccon4)c3)c2)c1`, the inhibition was 8.24%.

For the compound `O=C(COc1ccc([N+](=O)[O-])cc1)Nc1ccc2oc(-c3cccc(F)c3)nc2c1`, the inhibition was -7.11%.

Take `CCc1nnc2sc(-c3ccc(NC(=O)COc4ccccc4[N+](=O)[O-])cc3)nn12`: the inhibition is 1.75%.

As to `CCOc1ccccc1C(=O)Nc1c(C(=O)Nc2ccccc2F)oc2cccnc12`, the inhibition is 41.9% (active).

Regarding `CC1CCc2c(sc(NC(=O)c3ccccc3F)c2C(=O)N2CCOCC2)C1` (centres undefined), the inhibition was -2.16%.

Take `CCC(Sc1nc(Nc2ccc(F)c(F)c2)c2ccccc2n1)C(=O)Nc1ccc2c(c1)OCO2` (centres undefined): the inhibition was 6.11%.

Consider `COc1c(C)cccc1C1=N/C(=C\c2cccc([N+](=O)[O-])c2)C(=O)O1`, for which the inhibition is 9.8%.

For `O=C(NNc1ncc([N+](=O)[O-])cc1[N+](=O)[O-])c1ccncc1`, the inhibition was 6.87%.

For the compound `CCC(OC(=O)C(CCSC)NC(=O)c1ccccc1)C(=O)Nc1ccc(S(N)(=O)=O)cc1` (centres undefined), the inhibition was -0.22%.

On to `CCOC(=O)c1ccc(NC(=O)c2ccc(S(=O)(=O)N3CCN(C(=O)OCC)CC3)cc2)cc1`, for which the inhibition is -0.65%.

With `O=C(Nc1ccc2oc(-c3ccc(F)cc3)nc2c1)c1ccc([N+](=O)[O-])cc1`, the inhibition is 11.2%.

Regarding `CCOC(=O)C1CCN(Cn2[nH]c3nc4ccccc4n3c2=S)CC1`, the inhibition is -6.77%.

Take `CCCCOC(=O)c1cccc(NC(=O)COc2ccc(C)c(C)c2)c1`: the inhibition is -33.7%.

As to `O=C(O)c1ccc(NS(=O)(=O)c2cccc(C(F)(F)F)c2)cc1`, the inhibition is 0.38%.

Regarding `CN(C)c1ccc(C=NCC(O)CN=Cc2ccc(N(C)C)cc2)cc1` (centres undefined), the inhibition was 3.49%.

As for `CCOC(=O)C1=C(C)NC(C)=C(C(=O)OCC)C1c1ccc(C2C(C(=O)OCC)=C(C)NC(C)=C2C(=O)OCC)cc1`, the inhibition is 8.31%.

As to `COc1ccc2c(c1)CC(C(=O)Nc1ccc(-c3cn[nH]c3)cc1O[C@H]1CCOC1)CO2` (some centres undefined), the inhibition was 22.3%.

In the case of `COc1cccc(OCC(=O)N2CCC3(CC2)OCc2ccccc2O3)c1`, the inhibition is -8.9%.

Turning to `Cc1ccc(-c2csc(Nc3ccccc3)n2)c(C)c1`, the inhibition was -65%.

For the compound `Cn1c(=O)c2c(nc(N(CCO)CCO)n2Cc2cccc3ccccc23)n(C)c1=O`, the inhibition is -5.12%.

Regarding `Cc1c(SC(F)(F)C(F)C(F)(F)F)c(=O)n(-c2ccccc2)n1C` (centres undefined), the inhibition is 18.8%.

As to `CCC(=O)N[C@@H]1c2ccccc2C2(CCN(Cc3cn[nH]c3-c3ccccc3)CC2)[C@H]1OC`, the inhibition was -3.33%.

Take `O=c1c2cc(Cl)ccc2[nH]c(=S)n1Cc1cccnc1`: the inhibition is -1.08%.

`O=c1c(-c2ccccc2)[n+]([O-])c2ccccc2n1OCc1ccccc1Cl`: the inhibition is -9.42%.

On to `Cc1cccc(-n2nc3c(c2NC(=O)c2ccc4c(c2)OCO4)CSC3)c1C`, for which the inhibition is 3.84%.

Turning to `Cn1nccc1C(=O)N1CCC[C@@H]2CN(C(=O)Cc3ccc(F)cc3)CC[C@H]21`, the inhibition was 6.31%.

Turning to `CC(Oc1cccc2cccnc12)C(=O)NNC(=S)NC(=O)c1cc2ccccc2oc1=O` (centres undefined), the inhibition is 3.86%.

Consider `Nc1nc(SCC(=O)Nc2ccc(F)c(Cl)c2)n[nH]1`, for which the inhibition was 4.23%.

As to `Cc1ccc(C(C)C)c(OC(=O)c2cc(-c3ccc(Cl)cc3)nc3ccc(C)cc23)c1`, the inhibition was -8.87%.

Take `Cc1cccc(NC(=O)c2ccc(C)c(S(=O)(=O)N3CCCC3)c2)c1`: the inhibition is -31.9%.

Consider `CCCOC(=O)c1ccc(NC(=O)c2cc(OC)c(OC)c(OC)c2)cc1`, for which the inhibition is -1.39%.

For `COc1ccc(-n2nc3cc(C)c(NC(=O)c4ccccc4I)cc3n2)cc1`, the inhibition is -23.3%.

For the compound `CCOC(=O)c1cc([N+](=O)[O-])sc1NC(=O)c1cc(Cl)sc1Cl`, the inhibition is 1.62%.

Turning to `CCCCSc1nnc2c(n1)OC(c1cccc(Cl)c1)Nc1ccccc1-2` (centres undefined), the inhibition is -39.8%.

Turning to `CCNc1nc(NCCCN2CCCC2=O)c2ncn(-c3ccccc3)c2n1`, the inhibition was 4.42%.

Regarding `COc1ccc(C)cc1S(=O)(=O)N1CCN(c2cc(-n3ccnc3C)ncn2)CC1`, the inhibition was 41.4% (active).

For `COc1ccc(NC(=O)c2ccc([N+](=O)[O-])o2)cc1OC`, the inhibition is 5.63%.

As for `CC12C=CC3(O1)C(C(=O)N(CC1CCCO1)C3C(=O)NC1CCCCC1)C2C(=O)Nc1ccc(Cl)c(Cl)c1` (centres undefined), the inhibition is 2.66%.

For the compound `CCOC(=O)c1c(NC(=O)CSc2nnc(CNC(=O)c3cc(OC)cc(OC)c3)n2-c2cccc(C)c2)sc2c1CCCC2`, the inhibition is 3.65%.

Turning to `Cc1cc(C(=O)Nc2ccccc2C(F)(F)F)ccc1[N+](=O)[O-]`, the inhibition was -8.76%.

Consider `COc1cc(C(=O)Oc2ccccc2Cl)cc(OC)c1OC`, for which the inhibition is 0.19%.

For the compound `COc1c(C(=O)Nc2ccc(NC(C)=O)cc2)ccc2ccccc12`, the inhibition was -28.1%.

For `C=CCNc1ccc([N+](=O)[O-])cc1C#N`, the inhibition was 3.17%.

With `O=C(Cn1c(SCC(=O)N2CCCC2)nc2ccccc21)NC1CCCC1`, the inhibition is 3.72%.

With `Cc1ccc(N2CCN(C(=O)c3c(F)cccc3Cl)CC2)nn1`, the inhibition is -8.28%.

Take `Cc1ccc(C)c(OCC(=O)NC(C)(C)C)c1`: the inhibition was 1.69%.

On to `Cc1ccccc1C(=O)NCC1(c2cccs2)CC1`, for which the inhibition is -38.7%.

In the case of `COC1CCN(c2nc(CN3CCCC3c3nccs3)nc3ccc(Cl)cc23)CC1` (centres undefined), the inhibition is 42.9% (active).

Regarding `O=C(c1cc(-c2ccc(Cl)cc2)nc2ccccc12)N1CCN(c2ccc([N+](=O)[O-])cc2)CC1`, the inhibition was 3.06%.

Regarding `Cn1ncc(I)c1C(=O)N1CCc2ccccc2C1`, the inhibition is -9.15%.

For `Cc1ccc(C(=O)COC(=O)c2ccc(-n3cnnn3)cc2)cc1`, the inhibition was 11.7%.

Turning to `CCn1c(N=Nc2c(O)[nH]c3ccccc23)nc2c1c(=O)n(C)c(=O)n2C`, the inhibition is 6.12%.

Consider `C=CCNS(=O)(=O)c1cc(C(=O)Nc2ccccc2C(F)(F)F)ccc1F`, for which the inhibition was -7.91%.

For `CCCC(=O)NC(c1ccccc1OC)c1cc([N+](=O)[O-])c2cccnc2c1O` (centres undefined), the inhibition was 20.6%.

As to `O=C(NCc1ccc(Cl)cc1)N1CCN(Cc2nc(-c3ccco3)cs2)CC1`, the inhibition is 41.8% (active).

On to `Cc1ccccc1OCC(=O)Nc1ncc(Cc2cccc(Cl)c2)s1`, for which the inhibition is 50.4% (active).

Regarding `COc1ccc(/C=N/N=C2/NC(=O)CS2)c(OC)c1`, the inhibition was -13.7%.

For `Nc1c(C(=O)Nc2cccc(C(=O)O)c2)sc2nc3c(cc12)CCCCC3`, the inhibition is -17.2%.

For `COc1ccc(CC(=O)N/N=C(\C)c2ccccn2)cc1OC`, the inhibition was 2.58%.

For the compound `CC(=O)c1cccc(-c2ccc(C(=O)NCCN3CCOCC3)s2)c1`, the inhibition was -17.5%.

As for `COc1ccc(-c2nc(Nc3cc(Oc4ccccc4)cc([N+](=O)[O-])c3)c3ccccc3n2)cc1OC`, the inhibition is -13.1%.

As for `COc1cccc(CN2CCN(Cc3cn[nH]c3-c3cccc(F)c3)CC2CCO)c1` (centres undefined), the inhibition was 6.95%.

For `CC(=O)Nc1ccc(Nc2nc(Cl)nc3c2ncn3-c2ccsc2)cc1`, the inhibition is 33.8% (active).

Take `CCOC(=O)C1CCN(Cc2cccc([N+](=O)[O-])c2)CC1`: the inhibition is -8.78%.

Regarding `Nc1c(C(=O)N2CCCCC2)sc2nc3c(cc12)CCC3`, the inhibition was -59.9%.

For `c1cncc(Nc2nc(NCc3nc4ccccc4[nH]3)c3ncn(-c4ccsc4)c3n2)c1`, the inhibition is 84.1% (active).

On to `Clc1nc(NCCN2CCOCC2)c2ncn(-c3ccccc3)c2n1`, for which the inhibition was -5.11%.

In the case of `Cc1cc(C)cc(NC(=O)CCCn2c(=S)[nH]c3ccccc3c2=O)c1`, the inhibition was 34.5% (active).

Regarding `COc1cc(Nc2nc(NCc3cccnc3)c3ncn(-c4ccsc4)c3n2)cc(OC)c1OC`, the inhibition was 30.7%.

Take `NC(=S)N/N=C/c1c(Sc2ccccn2)nc2ccccn2c1=O`: the inhibition is -6.3%.

For `COc1ccccc1-c1cnnc(N/N=C/c2cccc(OC)c2OCC(=O)O)n1`, the inhibition is 15%.

Consider `CC1=NN(c2ccccc2)C(=O)C1Cl` (centres undefined), for which the inhibition was 17%.

`COc1cccc(/C=N/NC(=O)C(=O)Nc2cccc3ccccc23)c1O`: the inhibition was 65.7% (active).

Regarding `Cc1nnc(NC(=O)CSc2nc3ccccc3cc2C#N)s1`, the inhibition was -10.2%.

With `COc1ccc2[nH]cc(CCNC(=O)C3CCN(c4nc5ccccc5n4C)CC3)c2c1`, the inhibition was 34.1% (active).

With `Cc1cccc(Cn2c(NCc3ccc4c(c3)OCO4)nc3c2c(=O)n(C)c(=O)n3C)c1`, the inhibition was 3.24%.

For `OCCNCCCOc1ccc(I)cc1`, the inhibition was 15.9%.

As for `CCCn1nnnc1NC(=S)NC(=O)c1cc2ccccc2o1`, the inhibition was 35.9% (active).

Consider `CCc1ccc(N/C(N)=N/c2nc(C)cc(C)n2)cc1`, for which the inhibition is 23.8%.

`CC(C)CC1=NN2C(=N)/C(=C/c3ccc4c(c3)OCO4)C(=O)N=C2S1`: the inhibition was -1.58%.

With `Nc1ccc(Sc2ccccc2[N+](=O)[O-])cc1`, the inhibition is -0.16%.

As for `CCOC(=O)N1CCc2c(sc(NC(=O)/C=C/c3cccc([N+](=O)[O-])c3)c2C#N)C1`, the inhibition was 33.5% (active).

As for `Oc1ccc(O)c(/C=N/Nc2nnc3c(n2)[nH]c2ccccc23)c1`, the inhibition was 49% (active).

Values taken from PubChem BioAssay AID1259422 (The Scripps Research Institute Molecular Screening Center, 2018).
